Screens deposited in PubChem BioAssay by National Center for Advancing Translational Sciences (NCATS).
A selection: hits, their analogues and other compounds. The true share with any hit is near 12%.
NS1 function inh = influenza NS1 inhibition. Potency, µM (series often up to 46.1 µM). hit rate 0.4% among 270,000. AID 2326; further: actives are rising curves; nearly all actives have a fitted effect of over 50% in size
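S. cerevisiae expressing influenza A NS1, grown in glucose, washed, then diluted 1:100 into pH 6.0 -URA galactose medium with 23 nl compound. Growth recovery read as OD600; NS1-free strain serves as control.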
Shiga toxin inh = blocks Shiga toxin action in Vero cells; Vero cells, Shiga toxin protein synthesis inhibition reporter; inhibition, % at 38.7 µM; hit rate 9.2% among 290,000; AID 2315; in the data active means inhibition mostly above about 28%, no sharp cut-off; inactive means mostly below about 43%
CHX counter = affects cycloheximide protein synthesis inhibition readout, counter-screen. cell reporter, cycloheximide protein synthesis inhibition counterscreen. max response, %. hit rate 12% among 300,000. AID 2314; in the data active means max response mostly above about 13%, no sharp cut-off; inactive means mostly below about 14%; further: read at 38.3 µM for the half of the compounds with a filed dose
SARS PLpro yeast = SARS-CoV PLP inhibition in yeast | AID 485353 | Potency, µM (top dose mostly 32.9 µM), usual class: activators | hit rate 0.19% among 330,000 | S. cerevisiae expressing SARS-CoV PLpro, growth rescue; further: nearly all actives have a fitted effect of over 55% in size
Hits are given with their value; 0 = inactive; ? = inconclusive; - = no result given; ! = repeats disagree; [ ] = dose if it differs, or a comment. Unless noted, the call rests on the fitted dose curve.

SMILES	NS1 function inh	Shiga toxin inh	CHX counter	SARS PLpro yeast
O=C(Cc1ccc(Cl)cc1)NC1CCCCCC1	0	0	20.2	0
N#Cc1ccccc1CSc1nnc(-c2ccncc2)o1	0	49	34	0
C=CCSc1nncn1/N=C/c1ccc(OC)cc1	0	76	37	0
COC1CCCN(C(=O)c2ccc3nc(Cc4cccc(Cl)c4)oc3c2)C1 (stereo not drawn)	0	49.0	0	0
COc1cccc(NC(=S)Nc2ccc(Br)cc2Cl)c1	0	0	19.6	0
C/C(=N\N=c1/scc(C)n1Cc1ccco1)c1cccc([N+](=O)[O-])c1	0	0	17.8	0
Cc1cc2ccccc2c[n+]1CC(O)C[n+]1cc2ccccc2cc1C	0	-	-	-
O=C(COC(=O)c1cc(Cl)nc(Cl)c1)NCc1ccc2c(c1)OCO2	-	-	-	0
O=C(NNC(=S)NC(=O)C12CC3CC(CC(C3)C1)C2)c1ccncc1	0	0	0	0
O=C(NCc1c(Cl)cccc1Cl)c1ccc2nnsc2c1	0	0	0	0
CCCCCNC(=O)c1c[nH]c2ccc(S(=O)(=O)N3CCC4(CC3)OCCO4)cc2c1=O	0	0	0	0
CN(C)c1oc(-c2ccc(OCc3ccccc3)cc2)nc1C#N	0	49.1	31.2	0
COc1ccc(C(=O)CC(=O)C(=O)Nc2cc(C)ccc2C)cc1	0	0	0	0
c1ccc2c(c1)[nH]c1c3ccccc3sc21	0	72.2	40.6	0
N#Cc1ccc(COC(=O)CC(NC(N)=O)c2ccc(Cl)cc2)cc1 (stereo not drawn)	0	0	0	0
Cc1ccc(C2=NN(CCC(=O)NCc3ccc4c(c3)OCO4)C(=O)CC2)cc1	0	0	20.3	0
C=CCN(CC=C)C(=O)CN1C(=O)NC(C)(c2ccc3cc(OC)ccc3c2)C1=O (stereo not drawn)	0	0	0	0
CCc1ccccc1NC(=O)Nc1ccsc1C(=O)OC	0	0	0	0
Cc1ccc(S(=O)(=O)O[C@@H]2[C@H]([C@@H]3COC(C)(C)O3)O[C@H]3OC(C)(C)O[C@@H]32)cc1	0	-	-	-
O=C(c1ccccc1)N1N=C(c2ccccc2)CC1c1cccs1 (stereo not drawn)	0	0	0	0
Cc1ccc2nc(SC(C)C(=O)Nc3cccc([N+](=O)[O-])c3)[nH]c2c1 (stereo not drawn)	0	0	0	0
C#CCN1C(=O)S/C(=C\c2ccc(-c3ccc(C(=O)O)cc3C)o2)C1=O	0	42	39	0
Cc1ccc(N=Nc2c(C)[nH]n(C(N)=S)c2=O)cc1	-	0	0	0
O=C(c1ccccc1F)N1CCN(c2ccc([N+](=O)[O-])c(NCC3CCCO3)c2)CC1 (stereo not drawn)	0	0	0	0
CN(C)C(=O)COc1ccc2cc(-c3ccccc3)c(=O)oc2c1	0	54	25	0
SMILES	NS1 function inh	Shiga toxin inh	CHX counter	SARS PLpro yeast
CCc1cc2c(=O)[nH]c(N3CCOCC3)nc2s1	0	33.9	22.3	0
CC(C)(C)NC(=O)c1cc2c(ccc3ccccc32)oc1=O	0	-	26.6	0
Cc1cc(NC(=O)c2cc(-c3ccc(C)c(C)c3)nc3ccccc23)no1	0	20	0	0
Cc1ccnc(NC(=O)CCC(=O)N(CC(=O)NCCc2ccccc2)Cc2ccco2)c1	0	0	0	0
CCC(=O)Nc1ccc2nc(C3CC3)n(Cc3ccc(C(C)(C)C)cc3)c(=O)c2c1	0	90	57	0
COc1cccc(OCC(O)CN2CCN(C)CC2)c1 (stereo not drawn)	0	0	0	0
Cc1ccc(N(CC(=O)N(C)Cc2ccccc2)S(C)(=O)=O)cc1C	0	0	0	0
Cc1ccc(-n2ncc3c2CCCC3NC(=O)c2ccoc2)cc1C (stereo not drawn)	0	0	0	0
COc1ccc(-c2nnc(SCC(C)C)o2)cc1	0	55.4	58.4	0
Cc1ccc(OCC(=O)N(Cc2ccccc2)c2ccccn2)cc1	-	0	32	0
Fc1ccccc1N1CCN(c2cnc3ccccc3n2)CC1	0	81.5	55.7	-
CCOc1ccc(NC(=S)NC(=O)c2c(Cl)c(C)nn2C)c([N+](=O)[O-])c1	0	0	0	0
COc1cc(Cl)ccc1OCc1cc(C(=O)NC(C)Cc2cnccn2)no1 (stereo not drawn)	0	70	42	0
Cc1cc(C)c2nc(NNC(=O)c3cc(=O)c4ccccc4o3)sc2c1	0	0	19	0
O=C(CN1C(=O)NC(CCc2ccccc2)C1=O)Nc1ccc(F)c(F)c1F (stereo not drawn)	-	-	-	0
Cc1ccccc1NC(=O)C(=O)NCc1ccccn1	0	0	27.1	0
O=c1cc(-c2ccc(C3CCCCC3)cc2)[nH][nH]1	-	0	22	0
COC(=O)Nc1nnc(/C=C/c2ccccc2)s1	0	49	0	0
CCS(=O)(=O)n1nc(-c2ccc(Cl)cc2)nc1SCc1ccccc1	0	60	19	0
Cn1cc(S(=O)(=O)c2ccccc2)n(C)c1=O	0	0	0	0
CCN(c1ccccc1)S(=O)(=O)c1cc(NC(=O)Nc2ccccc2C#N)ccc1Cl	0	0	0	0
Brc1ccc(OCCCOc2cccc3cccnc23)cc1	0	-	0	0
CC1=C(C(=O)Nc2ccccn2)C(c2ccc(Br)cc2)n2ncnc2N1 (stereo not drawn)	0	0	0	0
CCCOc1ccc(-c2c(=O)n(OCc3ccc([N+](=O)[O-])cc3)c3ccccc3[n+]2[O-])cc1	0	0	0	0
Cc1cc(C)n(C(=O)CNC(=O)c2ccc(C(C)(C)C)cc2)n1	0	0	34	0
SMILES	NS1 function inh	Shiga toxin inh	CHX counter	SARS PLpro yeast
O=C(/C=C/c1ccc2c(c1)OCO2)c1ccc(F)cc1	0	78	42	0
Cc1ccc(Nc2nc(N)nc(CSc3nccn3C)n2)cc1	0	69	52	0
CN(C)C(Cc1ccccc1)C(=O)c1c[nH]c2ccccc12 (stereo not drawn)	0	0	27.8	0
C=CCn1c(C(O)c2ccccc2)nc2ccccc21 (stereo not drawn)	0	-	16.0	?
C=CCn1c(SCC(N)=O)nc2scc(-c3ccc(C)o3)c2c1=O	0	85	45	0
O=C(CCCc1ccccc1)Nc1cccnc1	0	65.7	19.4	0
CC(=O)c1c(O)c2ccccc2n(Cc2ccccc2)c1=O	0	0	0	0
CCc1nc(SCC(=O)c2cccs2)c2oc3ccccc3c2n1	0	0	27	0
Cc1cccnc1NC(=S)Nc1ccc(Br)cc1Cl	-	126.2	78.8	0
C/C(=N\NC(=O)c1csc(C)c1C)c1ccco1	0	62	37	0
CC1(C)CC(=O)c2sc(NC(=O)c3ccco3)nc2C1	0	0	33	0
O=C(NC(=S)NC1C2CC3CC(C2)CC1C3)c1ccccc1 (stereo not drawn)	0	49	18	0
COc1ccc(/C=C/C(=O)OCC(=O)Nc2cc(S(=O)(=O)N(C)C)ccc2Cl)cc1	0	58.4	12.8	0
COc1ccc(/C=N/Nc2cc(N(C)C)nc(N(C)C)n2)cc1	0	0	0	0
COc1cc(/C=C2\N=C3CCCCCN3C2=O)ccc1O	0	114.2	30.3	0
COc1ccccc1N=Nc1ccc(O)c2ncccc12	0	90	62	0
COc1ccc(CCNC(=O)c2c(N)no[n+]2[O-])cc1OC	-	0	0	0
CC(C)(C)C(=O)COC(=O)c1ccccc1O	0	0	0	0
O=C(Nc1ccc(F)cc1)Nc1cccnc1	0	0	0	0
CC(C)(C)c1cc(NC(=O)C2CCCO2)no1 (stereo not drawn)	0	47	33	0
CCS(=O)(=O)N1Cc2ccccc2CC1C(=O)Nc1ccc(F)cc1 (stereo not drawn)	0	36	24	0
